Consider three compounds from PubChem BioAssay (EPA / NIEHS).

Broadly, the AC50 is the midpoint of the concentration-response curve, whichever way the signal moves.

Activity calls are given as the source filed them. Rule for the calls: active = hit-call score of the fitted dose curve at least 0.9, where 1 is the maximum; inactive = score below 0.9.

Read-out in experiment [1]: Cyclin Dependent Kinase Inhibitor 1A (CDKN1A), CDKN1A (gene 1026)
Description: LTEA_HepaRG_CDKN1A: Life Technologies and Expression Analysis (LTEA) Assay for Cyclin Dependent Kinase Inhibitor 1A (CDKN1A) using HepaRG (AID 2283450). To be noted: mRNA level, 48 h; actives raise or lower the signal. The method, boiled down: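 HepaRG, 48 h dosing, 8-pt half-log series from 100 uM top, 0.5% DMSO vehicle, duplicates. Readout: TaqMan qRT-PCR of CDKN1A transcript, housekeeping-normalized (ACTB, GAPDH, POLR2A). Up/down curve fit relative to DMSO.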

Read-out in experiment [2]: Cyclin D1 (CCND1), CCND1 (gene 595)
The experiment in a line: LTEA_HepaRG_CCND1: Life Technologies and Expression Analysis (LTEA) Assay for Cyclin D1 (CCND1) using HepaRG (AID 2283451).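 For AC50: differentiated human HepaRG liver cells in serum-free induction medium.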 To be noted: mRNA level, 48 h; actives raise or lower the signal. In short, it runs like this: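 qRT-PCR (Fluidigm 96.96 array) read-out of transcript level, housekeeping-normalized (ACTB/GAPDH/POLR2A). HepaRG cells, 48 h chemical exposure, 8-point half-log series from 100 uM, 0.5% DMSO vehicle; gain or loss relative to DMSO baseline.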

Read-out in experiment [3]: catalase (CAT), CAT (gene 847)
Description: LTEA_HepaRG_CAT: Life Technologies and Expression Analysis (LTEA) Assay for catalase (CAT) using HepaRG (AID 2283452). To be noted: mRNA level, 48 h; actives raise or lower the signal. In short, it runs like this: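 Expression of CAT was quantified by TaqMan qRT-PCR with ACTB/GAPDH/POLR2A normalization after 48 h chemical exposure of HepaRG. Eight-point half-log series, top 100 uM, in 0.5% DMSO; gain or loss fitted against vehicle.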

Read-out in experiment [4]: flavin-containing dimethylaniline monooxygenases 3 (FMO3), FMO3 (gene 2328)
Description: LTEA_HepaRG_FMO3: Life Technologies and Expression Analysis (LTEA) Assay for flavin-containing dimethylaniline monooxygenases 3 (FMO3) using HepaRG (AID 2283453).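 For AC50: differentiated human HepaRG liver cells in serum-free induction medium.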 To be noted: mRNA level, 48 h; actives raise or lower the signal. In short, it runs like this:
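Eight-point concentration-response in serum-free HepaRG cultures (top 100 uM, 0.5% DMSO, 48 h). Read-out: FMO3 mRNA level normalized to three endogenous control genes, fitted bidirectionally versus vehicle.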

Read-out in experiment [5]: Cytochrome P450 (CYP1A1), CYP1A1 (gene 1543)
The experiment in a line: LTEA_HepaRG_CYP1A1: Life Technologies and Expression Analysis (LTEA) Assay for Cytochrome P450 (CYP1A1) using HepaRG (AID 2283454). As to conditions: mRNA level, 48 h; actives raise or lower the signal. The method, boiled down: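 qRT-PCR read-out: CYP1A1 transcript normalized to three housekeeping genes, fitted bidirectionally against 0.5% DMSO vehicle baseline. Human HepaRG cells, 48 h chemical exposure, 8-point half-log series topping at 100 uM.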

Read-out in experiment [6]: CFLAR gene, CFLAR (gene 8837)
Description: LTEA_HepaRG_CFLAR: Life Technologies and Expression Analysis (LTEA) Assay for CFLAR gene using HepaRG (AID 2283455). As to conditions: mRNA level, 48 h; actives raise or lower the signal. In short, it runs like this: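 Transcript level by qRT-PCR (normalized to ACTB, GAPDH and POLR2A) after 48 h chemical exposure of HepaRG cells, top concentration 100 uM with half-log steps, 0.5% DMSO vehicle, duplicates; fitted bidirectionally against DMSO baseline.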

Read-out in experiment [7]: Forkhead box O1 (FOXO1), FOXO1 (gene 2308)
The experiment in a line: LTEA_HepaRG_FOXO1: Life Technologies and Expression Analysis (LTEA) Assay for Forkhead box O1 (FOXO1) using HepaRG (AID 2283456). As to conditions: mRNA level, 48 h; actives raise or lower the signal. In short, it runs like this:
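FOXO1 transcript quantified by qRT-PCR after 48 h chemical exposure (top 100 uM, half-log steps, 0.5% DMSO) of HepaRG cells, housekeeping-normalized (ACTB/GAPDH/POLR2A). Changes fitted in both directions relative to vehicle.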

Read-out in experiment [8]: growth arrest and DNA damage 45 (GADD45A), GADD45A (gene 1647)
The experiment in a line: LTEA_HepaRG_GADD45A: Life Technologies and Expression Analysis (LTEA) Assay for growth arrest and DNA damage 45 (GADD45A) using HepaRG (AID 2283458). As to conditions: mRNA level, 48 h; actives raise or lower the signal. The method, boiled down:
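HepaRG, 48 h exposure, 8 conc. (top 100 uM, half-log steps), 0.5% DMSO vehicle, duplicates. Read-out: qRT-PCR mRNA level, housekeeping-normalized (ACTB/GAPDH/POLR2A). Curves fit bidirectionally vs DMSO baseline.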

Read-out in experiment [9]: Forkhead box O3 (FOXO3), FOXO3 (gene 2309)
The experiment in a line: LTEA_HepaRG_FOXO3: Life Technologies and Expression Analysis (LTEA) Assay for Forkhead box O3 (FOXO3) using HepaRG (AID 2283459). To be noted: mRNA level, 48 h; actives raise or lower the signal. The method, boiled down: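 FOXO3 transcript measured by qRT-PCR (normalized to ACTB, GAPDH, POLR2A) after 48 h exposure of HepaRG cells in serum-free induction medium. Duplicates, eight half-log concentrations up to 100 uM, 0.5% DMSO; gain or loss fitted against DMSO.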

Read-out in experiment [10]: ABC Transporter (ABCB1), ABCB1 (gene 5243)
Description: LTEA_HepaRG_ABCB1: Life Technologies and Expression Analysis (LTEA) Assay for ABC Transporter (ABCB1) using HepaRG (AID 2283460). As to conditions: mRNA level, 48 h; actives raise or lower the signal. The method, boiled down: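 ABCB1 transcript level measured by TaqMan qRT-PCR against three housekeeping genes after 48 h chemical exposure of differentiated HepaRG cells. Top concentration 100 uM, half-log steps, eight points, 0.5% DMSO vehicle; bidirectional fit relative to DMSO.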

Read-out in experiment [11]: growth arrest and DNA damage 45 (GADD45B), GADD45B (gene 4616)
Description: LTEA_HepaRG_GADD45B: Life Technologies and Expression Analysis (LTEA) Assay for growth arrest and DNA damage 45 (GADD45B) using HepaRG (AID 2283461). To be noted: mRNA level, 48 h; actives raise or lower the signal. In short, it runs like this: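 qRT-PCR read-out (Fluidigm TaqMan, housekeeping-normalized) of mRNA change in human HepaRG cells after 48 h chemical exposure; 8-point curve, top 100 uM, half-log steps, 0.5% DMSO vehicle; gain or loss fitted relative to DMSO baseline.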

Read-out in experiment [12]: ABC Transporter (ABCC3), ABCC3 (gene 8714)
Description: LTEA_HepaRG_ABCC3: Life Technologies and Expression Analysis (LTEA) Assay for ABC Transporter (ABCC3) using HepaRG (AID 2283462). As to conditions: mRNA level, 48 h; actives raise or lower the signal. In short, it runs like this: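 qRT-PCR read-out of ABCC3 transcript, normalized to three housekeeping genes (ACTB, GAPDH, POLR2A), after 48 h chemical exposure of human HepaRG cells. Eight half-log concentrations, highest 100 uM, in 0.5% DMSO; gain or loss fitted relative to DMSO baseline.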

Read-out in experiment [13]: ABC Transporter (ABCB11), ABCB11 (gene 8647)
The experiment in a line: LTEA_HepaRG_ABCB11: Life Technologies and Expression Analysis (LTEA) Assay for ABC Transporter (ABCB11) using HepaRG (AID 2283463). As to conditions: mRNA level, 48 h; actives raise or lower the signal. In short, it runs like this:
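ABCB11 transcript levels quantified by TaqMan qRT-PCR against three housekeeping genes after 48 h chemical exposure of HepaRG cultures. Concentrations up to 100 uM in half-log steps, 0.5% DMSO vehicle; both induction and suppression scored.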

Read-out in experiment [14]: ABC Transporter (ABCC2), ABCC2 (gene 1244)
The experiment in a line: LTEA_HepaRG_ABCC2: Life Technologies and Expression Analysis (LTEA) Assay for ABC Transporter (ABCC2) using HepaRG (AID 2283464). As to conditions: mRNA level, 48 h; actives raise or lower the signal. In short, it runs like this:
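qRT-PCR (TaqMan, Fluidigm array) read-out of ABCC2 mRNA, normalized to three housekeeping genes. Differentiated HepaRG cells were treated 48 h in serum-free induction medium with 8-point half-log series from 100 uM in 0.5% DMSO; curves fitted bidirectionally relative to DMSO.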

Read-out in experiment [15]: Broad substrate specificity ATP-binding cassette transporter ABCG2 (Homo sapiens) (UniProt Q9UNQ0)
The experiment in a line: LTEA_HepaRG_ABCG2: Life Technologies and Expression Analysis (LTEA) Assay for ABC Transporter (ABCG2) using HepaRG (AID 2283465). To be noted: mRNA level, 48 h; actives raise or lower the signal. In short, it runs like this:
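ABCG2 transcript was quantified by TaqMan qRT-PCR against three housekeeping genes in HepaRG cells. Cells were treated in duplicate for 48 h across an 8-point half-log series up to 100 uM, with 0.5% DMSO vehicle. Gain or loss versus DMSO was fit.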

Read-out in experiment [16]: ATP-citrate lyase (ACLY), ACLY (gene 47)
Description: LTEA_HepaRG_ACLY: Life Technologies and Expression Analysis (LTEA) Assay for ATP-citrate lyase (ACLY) using HepaRG (AID 2283466). As to conditions: mRNA level, 48 h; actives raise or lower the signal. In short, it runs like this:
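ACLY mRNA quantified by qRT-PCR on Fluidigm arrays against three housekeeping genes, after 48 h chemical treatment of HepaRG cells (top concentration 100 uM, half-log steps, 0.5% DMSO vehicle). Up- or down-regulation fitted relative to DMSO.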

Read-out in experiment [17]: Peroxisomal acyl-coenzyme A oxidase 1 (ACOX1) gene, ACOX1 (gene 51)
Description: LTEA_HepaRG_ACOX1: Life Technologies and Expression Analysis (LTEA) Assay for Peroxisomal acyl-coenzyme A oxidase 1 (ACOX1) gene using HepaRG (AID 2283467). To be noted: mRNA level, 48 h; actives raise or lower the signal. The method, boiled down:
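ACOX1 transcript levels were quantified by TaqMan qRT-PCR against three housekeeping genes after 48 h chemical exposure of differentiated human HepaRG cells. Exposure used eight half-log steps topping at 100 uM, 0.5% DMSO vehicle, in duplicate. Bidirectional curve fits were made relative to DMSO.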

Read-out in experiment [18]: Alkaline Phosphatase, Placental (ALPP) gene, ALPP (gene 250)
The experiment in a line: LTEA_HepaRG_ALPP: Life Technologies and Expression Analysis (LTEA) Assay for Alkaline Phosphatase, Placental (ALPP) gene using HepaRG (AID 2283468). To be noted: mRNA level, 48 h; actives raise or lower the signal. In short, it runs like this: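 qRT-PCR readout of ALPP mRNA (Fluidigm TaqMan), normalized to ACTB/GAPDH/POLR2A, after 48 h chemical exposure of HepaRG cells; 8-point half-log series, top 100 uM, 0.5% DMSO vehicle. Bidirectional curve fit versus DMSO baseline.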

Read-out in experiment [19]: Bcl-2 (BAD) gene, BAD (gene 572)
The experiment in a line: LTEA_HepaRG_BAD: Life Technologies and Expression Analysis (LTEA) Assay for Bcl-2 (BAD) gene using HepaRG (AID 2283469). As to conditions: mRNA level, 48 h; actives raise or lower the signal. The method, boiled down:
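Read-out: qRT-PCR of BAD mRNA, normalized to three housekeeping genes. Human HepaRG cultures got 48 h chemical exposure in 0.5% DMSO, duplicate eight-point half-log series topping at 100 uM. Gain or loss of signal fitted versus DMSO vehicle.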

A short description of experiment [20]: CEETOX_H295R_TESTO: CeeTox H295R High-throughput Steroidogenesis Assay for Testosterone (TESTO) (AID 2283457).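 Note: cells exposed to chemicals for 48 h before medium collection.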 As to conditions: actives raise or lower the signal. In short, it runs like this: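 Readout: testosterone quantified by HPLC-MS/MS (C18, ESI positive) after MTBE liquid-liquid extraction of culture medium. Cells were H295R, 48 h chemical exposure per OECD 456 with modifications. Gain or loss of signal fitted relative to DMSO.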

Broad substrate specificity ATP-binding cassette transporter ABCG2 (Homo sapiens), sequence (Q9UNQ0 whole entry, looked up): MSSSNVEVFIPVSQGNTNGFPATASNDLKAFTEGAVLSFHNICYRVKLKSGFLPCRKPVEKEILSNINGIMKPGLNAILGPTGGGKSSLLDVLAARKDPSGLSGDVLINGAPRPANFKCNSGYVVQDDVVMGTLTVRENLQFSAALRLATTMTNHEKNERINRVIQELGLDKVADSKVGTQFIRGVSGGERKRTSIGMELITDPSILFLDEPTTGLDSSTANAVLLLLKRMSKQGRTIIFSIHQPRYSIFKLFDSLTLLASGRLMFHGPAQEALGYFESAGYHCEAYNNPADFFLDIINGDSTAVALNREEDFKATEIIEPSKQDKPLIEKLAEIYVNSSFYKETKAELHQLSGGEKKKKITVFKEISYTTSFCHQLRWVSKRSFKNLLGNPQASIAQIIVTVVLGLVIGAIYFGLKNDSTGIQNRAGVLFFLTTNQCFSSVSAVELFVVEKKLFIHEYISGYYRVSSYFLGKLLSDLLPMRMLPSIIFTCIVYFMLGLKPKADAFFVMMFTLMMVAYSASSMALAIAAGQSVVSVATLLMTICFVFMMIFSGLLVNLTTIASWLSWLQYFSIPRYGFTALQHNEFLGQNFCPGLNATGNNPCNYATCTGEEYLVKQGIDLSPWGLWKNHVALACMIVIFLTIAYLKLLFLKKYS

As for `CC/C(=C(/CC)c1ccc(O)cc1)c1ccc(O)cc1`, the outcome in [1], in experiment [5], in experiment [8], in experiment [12], in [13] and in experiment [18] was inactive. Also, the outcome in experiment [19] was inactive. Besides, the AC50 is 80.3 µM (active) in [2]; 91.7 µM (active) in experiment [3]; 92.4 µM (active) in experiment [4]; 50 µM (active) in experiment [6]; 74.8 µM (active) in experiment [7]; 76.9 µM (active) in experiment [9]. The AC50 was 82.2 µM (active) in experiment [10]; 68.8 µM (active) in experiment [11]; 78 µM (active) in experiment [14]; 50 µM (active) in experiment [15]; 50 µM (active) in experiment [16]; 93.1 µM (active) in experiment [17].

Turning to `CCO[Si](CCCNC(N)=O)(OCC)OCC`, the result in [1], in experiment [2], in experiment [3], in [4], in experiment [6] and in [7] was inactive. For the same compound, the result in [8], in experiment [9], in [10], in experiment [11], in experiment [12] and in experiment [13] was inactive. Besides, the outcome in [14], in experiment [15], in [16], in [17], in [18] and in experiment [19] was inactive. Besides, the AC50 in experiment [5] is 50 µM (active).

For the compound `Oc1ccc2ccccc2c1`, the compound was classed as inactive in experiment [1], in [2], in experiment [3], in experiment [4], in experiment [6] and in experiment [7]. In addition, the compound was called inactive in [8], in [9], in [10], in experiment [11], in experiment [13] and in experiment [14]. Also, the compound was classed as inactive in [15], in experiment [16], in [18] and in [19]. The AC50 in [5] was 66.8 µM (active); in experiment [20], 82.4 µM (active).
